This passage reports outcome and AC50 results from PubChem BioAssay (EPA / NIEHS).

More than one record can exist for a structure, and the calls need not agree. Calls of active or inactive are those of the source. The calls were made as follows: active = hit-call score of the fitted dose curve at least 0.9, where 1 is the maximum; inactive = score below 0.9.

Experiment [1] is described as follows: ATG_CRE_CIS: Attagene CIS-FACTORIAL HepG2 Assay for human cAMP Responsive Element (CRE) binding protein 3 (AID 2282926). To be noted: HepG2 CRE cis-reporter, Attagene multiplexed mRNA; actives raise or lower the signal. The gist of the method:
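Liver-derived HepG2, transfected with a CRE-containing reporter panel, exposed 24 h; transcript levels sized and quantified by capillary electrophoresis of labelled amplicons; signal changes either way referenced to vehicle.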

Experiment [2] in a line: ATG_CMV_CIS: Attagene CIS-FACTORIAL HepG2 Assay for human CMV (Internal Marker) (AID 2282928).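 Also: endpoint acts as a background internal control marker rather than a target.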 To be noted: HepG2 CMV promoter reporter, transcription factor profiling; actives raise or lower the signal. The gist of the method: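 Readout: fluorescent reporter cDNA fragments separated by capillary electrophoresis after RT-PCR and HpaI cut. Cells: HepG2 carrying transfected cis-promoter reporter constructs, dosed 24 h. Endpoint serves as background internal-marker control, fit bidirectionally versus DMSO.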

Experiment [3] can be described thus: ATG_DR4_LXR_CIS: Attagene CIS-FACTORIAL HepG2 Assay for human Liver X Receptor (LXR), DR4 submotif (AID 2282929). The conditions noted are these: HepG2 Attagene DR4 cis-reporter, mRNA transcription; actives raise or lower the signal. The gist of the method:
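Total RNA from 24 h-treated, MRTU-transfected HepG2 cells underwent reverse transcription, PCR, fluorescent primer extension and restriction digestion before capillary electrophoresis. Both increases and decreases in reporter signal were fitted against DMSO.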

Experiment [4] deals with Aryl hydrocarbon receptor (Homo sapiens) (UniProt P35869). The experiment is described as follows: ATG_Ahr_CIS: Attagene CIS-FACTORIAL HepG2 Assay for human Aryl Hydrocarbon Receptor (Ahr) (AID 2282930). To be noted: HepG2 AhR cis-factorial reporter transcription; actives raise or lower the signal. An outline of the steps: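 Values derive from bidirectional fitting against DMSO negative control. Underlying signal: cis-element reporter mRNA in transiently transfected HepG2, harvested 24 h post-dose and measured by RT-PCR plus capillary electrophoresis.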
Sequence of Aryl hydrocarbon receptor (Homo sapiens) (P35869 whole entry, looked up): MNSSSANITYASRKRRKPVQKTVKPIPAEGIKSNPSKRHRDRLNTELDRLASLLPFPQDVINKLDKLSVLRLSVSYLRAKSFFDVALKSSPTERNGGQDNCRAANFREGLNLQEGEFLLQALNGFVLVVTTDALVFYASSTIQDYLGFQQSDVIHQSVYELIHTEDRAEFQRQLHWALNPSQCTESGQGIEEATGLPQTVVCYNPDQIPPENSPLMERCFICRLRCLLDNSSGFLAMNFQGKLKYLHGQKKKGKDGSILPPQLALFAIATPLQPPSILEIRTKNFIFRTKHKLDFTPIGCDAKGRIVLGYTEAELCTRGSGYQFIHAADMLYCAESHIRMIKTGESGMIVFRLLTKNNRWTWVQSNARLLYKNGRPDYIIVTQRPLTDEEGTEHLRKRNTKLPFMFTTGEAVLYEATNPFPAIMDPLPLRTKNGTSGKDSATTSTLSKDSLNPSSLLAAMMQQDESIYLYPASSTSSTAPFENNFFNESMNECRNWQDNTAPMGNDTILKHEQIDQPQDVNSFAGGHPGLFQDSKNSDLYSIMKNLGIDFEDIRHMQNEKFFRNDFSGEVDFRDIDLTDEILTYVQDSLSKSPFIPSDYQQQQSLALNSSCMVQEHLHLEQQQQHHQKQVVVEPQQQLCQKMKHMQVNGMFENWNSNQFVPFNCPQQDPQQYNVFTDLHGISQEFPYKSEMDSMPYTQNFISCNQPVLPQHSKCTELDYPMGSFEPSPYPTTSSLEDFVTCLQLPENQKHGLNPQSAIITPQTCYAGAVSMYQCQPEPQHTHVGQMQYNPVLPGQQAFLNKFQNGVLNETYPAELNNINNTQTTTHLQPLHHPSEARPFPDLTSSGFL

Experiment [5] can be described thus: ATG_AP_1_CIS: Attagene CIS-FACTORIAL HepG2 Assay for human Activator Protein 1 (AP-1) (AID 2282931). The conditions noted are these: HepG2 Attagene cis-factorial AP-1 reporter mRNA; actives raise or lower the signal. An outline of the steps: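 HepG2, transient cis-reporter transfection; 24 h; readout RT-PCR/CE fluorescence; DMSO baseline, gain and loss fitted.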

The nature of experiment [6]: ATG_BRE_CIS: Attagene CIS-FACTORIAL HepG2 Assay for human Bone Morphogenetic Protein (BMP) Response Element (BRE) (AID 2282933). The conditions noted are these: HepG2 BMP response element reporter, Attagene transcription factor profiling; actives raise or lower the signal. The gist of the method: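 Fluorescence-labelled reporter cDNA fragments, separated by capillary electrophoresis, gave the signal for this component of a 52-readout multiplex. HepG2 cells were transfected, exposed to chemicals for 24 h, and compared with DMSO using bidirectional fitting.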

Experiment [7] has as its target Retinoic acid receptor alpha (Homo sapiens) (UniProt P10276). The experiment is described as follows: ATG_DR5_RAR_CIS: Attagene CIS-FACTORIAL HepG2 Assay for human Retinoic Acid Receptor Alpha (RARE), DR5 submotif (AID 2282934). To be noted: HepG2 Attagene cis-factorial RARE DR5 reporter, mRNA; actives raise or lower the signal. The gist of the method: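 Endpoint fitted in both directions relative to DMSO as negative control. It reflects DR5 cis-element reporter mRNA induction in transiently transfected HepG2 cells, measured 24 h after dosing through RT-PCR and fluorescent capillary electrophoresis.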

Experiment [8] addresses Transcription factor E2F1 (Homo sapiens) (UniProt Q01094). The experiment is described as follows: ATG_E2F_CIS: Attagene CIS-FACTORIAL HepG2 Assay for human E2F Transcription Factor 1 (AID 2282935). To be noted: HepG2 Attagene cis-reporter, E2F reporter RNA transcripts; actives raise or lower the signal. The gist of the method:
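First, HepG2 cells were transfected with reporter transcription units. Next, they were dosed for 24 h. Then RNA was isolated, converted to cDNA, PCR-amplified, FAM-labeled, HpaI-digested and analyzed by capillary electrophoresis.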

Experiment [9] can be described thus: ATG_AP_2_CIS: Attagene CIS-FACTORIAL HepG2 Assay for human Activator Protein 2 (AP-2) (AID 2282932). The conditions noted are these: HepG2 AP-2 cis-reporter, Attagene transcription factor profiling; actives raise or lower the signal. An outline of the steps: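 Cells (HepG2) transfected with promoter-driven reporter constructs, treated 24 h. Total RNA reverse-transcribed, reporter cDNA PCR-amplified, FAM-labelled by primer extension, digested, resolved by capillary electrophoresis. Activity fitted both directions versus DMSO.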

The target in experiment [10] is CCAAT/enhancer-binding protein beta (Homo sapiens) (UniProt P17676). The experiment is described as follows: ATG_C_EBP_CIS: Attagene CIS-FACTORIAL HepG2 Assay for human CCAAT/Enhancer Binding Protein (C/EBP) beta (AID 2282927). The conditions noted are these: HepG2 Attagene cis-factorial transcription factor reporter; actives raise or lower the signal. The gist of the method: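 Following a 24 h incubation with test chemical, transfected HepG2 cells yielded RNA whose reporter transcripts were quantified by RT-PCR and fluorescent capillary electrophoresis, with DMSO serving as baseline for bidirectional fitting.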
Sequence of CCAAT/enhancer-binding protein beta (Homo sapiens) (P17676 whole entry, looked up): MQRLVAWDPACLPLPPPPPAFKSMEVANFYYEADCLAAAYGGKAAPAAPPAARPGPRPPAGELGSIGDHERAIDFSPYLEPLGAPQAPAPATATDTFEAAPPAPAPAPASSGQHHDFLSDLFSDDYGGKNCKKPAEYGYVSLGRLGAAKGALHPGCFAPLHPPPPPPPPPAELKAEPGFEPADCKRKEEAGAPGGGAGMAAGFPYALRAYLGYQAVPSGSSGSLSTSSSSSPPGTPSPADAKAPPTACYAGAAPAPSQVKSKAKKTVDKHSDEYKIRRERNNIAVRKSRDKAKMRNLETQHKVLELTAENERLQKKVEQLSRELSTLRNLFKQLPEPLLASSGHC

Sequence of Retinoic acid receptor alpha (Homo sapiens) (P10276 whole entry, looked up): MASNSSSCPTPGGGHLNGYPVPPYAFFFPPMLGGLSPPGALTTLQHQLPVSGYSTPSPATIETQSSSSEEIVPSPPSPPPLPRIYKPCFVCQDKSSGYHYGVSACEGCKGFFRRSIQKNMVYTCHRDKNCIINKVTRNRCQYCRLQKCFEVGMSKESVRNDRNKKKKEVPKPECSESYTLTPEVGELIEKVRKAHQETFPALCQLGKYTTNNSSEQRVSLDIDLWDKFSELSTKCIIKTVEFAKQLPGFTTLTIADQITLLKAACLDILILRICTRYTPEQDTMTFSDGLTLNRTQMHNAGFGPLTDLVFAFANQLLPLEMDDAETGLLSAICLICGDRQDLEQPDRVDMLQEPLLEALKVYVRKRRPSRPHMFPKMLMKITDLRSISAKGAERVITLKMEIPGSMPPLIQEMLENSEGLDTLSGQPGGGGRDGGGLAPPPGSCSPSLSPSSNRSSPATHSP
Sequence of Transcription factor E2F1 (Homo sapiens) (Q01094 whole entry, looked up): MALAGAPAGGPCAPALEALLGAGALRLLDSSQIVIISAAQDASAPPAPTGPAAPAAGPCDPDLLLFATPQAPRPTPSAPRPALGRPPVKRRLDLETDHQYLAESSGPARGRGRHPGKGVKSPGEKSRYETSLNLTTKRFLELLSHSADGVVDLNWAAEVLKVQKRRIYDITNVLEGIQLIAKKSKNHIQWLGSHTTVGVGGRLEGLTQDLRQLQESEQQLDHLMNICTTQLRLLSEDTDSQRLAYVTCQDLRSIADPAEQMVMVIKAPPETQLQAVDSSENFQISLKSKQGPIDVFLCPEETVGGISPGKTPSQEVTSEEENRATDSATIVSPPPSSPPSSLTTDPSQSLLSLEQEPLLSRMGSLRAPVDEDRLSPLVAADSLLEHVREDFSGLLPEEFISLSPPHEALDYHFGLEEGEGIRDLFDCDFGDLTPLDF

In the case of `Cl/C=C/Cl`, the outcome in experiment [1], in experiment [2], in experiment [3], in [4], in experiment [5] and in [6] was inactive. In addition, the result in [7] and in experiment [8] was inactive.

Take `CCN(CC)C(=O)Cl`: the call in [1], in experiment [2], in experiment [3], in experiment [4], in experiment [6] and in [8] was inactive.

As to `CCOP(=S)(OCC)Oc1ccc(S(C)=O)cc1` (stereo unspecified), the outcome in [1], in [2], in experiment [3], in experiment [5], in experiment [9] and in experiment [6] was inactive. Further, the compound was classed as inactive in [7] and in experiment [8]. The concentration at half-maximal activity (AC50) (commonly the concentration at which the activity in the assay is half-maximal) in experiment [4] is 32.5 µM (active).

As to `COc1cc2c(cc1OC)[C@@]13CCN4CC5=CCO[C@H]6CC(=O)N2[C@H]1[C@H]6[C@H]5C[C@H]43`, the call in experiment [1], in experiment [2], in [3], in experiment [4], in experiment [6] and in experiment [7] was inactive. Further, the call in experiment [8] was inactive.

Turning to `CCCCCCCCc1ccc(O)cc1`, the call in [1], in experiment [2], in experiment [3], in experiment [4], in experiment [5] and in [9] was inactive. Moreover, the call in experiment [6], in [7] and in [8] was inactive. The AC50 was 11.2 µM (active) in experiment [3] and 18.7 µM (active) in experiment [5].

Take `Nc1ccc(N=Nc2ccc(-c3ccc(N=Nc4c(S(=O)(=O)O)cc5cc(S(=O)(=O)O)c(N=Nc6ccccc6)c(O)c5c4N)cc3)cc2)c(N)c1`: the call in experiment [1], in experiment [2], in experiment [3], in experiment [4], in experiment [9] and in experiment [7] was inactive. For the same compound, the compound was classed as inactive in experiment [8]. Moreover, the AC50 in experiment [6] is 4.8 µM (active).

In the case of `O=[N+]([O-])c1ccc(O)c([N+](=O)[O-])c1`, the outcome in [10], in experiment [2], in experiment [3], in experiment [4], in experiment [5] and in experiment [9] was inactive. The result in [6], in experiment [7] and in experiment [8] was inactive.

`CCOC(=O)Nc1cccc(OC(=O)Nc2ccccc2)c1`: the compound was classed as inactive in [1], in [2], in [3], in experiment [4], in experiment [9] and in [6]. The compound was called inactive in [7] and in [8].

In the case of `NNC(=S)NN`, the call in experiment [1], in experiment [10], in experiment [3], in [4], in experiment [6] and in experiment [8] was inactive.

Turning to `CCc1ccccc1N`, the outcome in experiment [10], in [2], in experiment [3], in experiment [5], in experiment [9] and in experiment [6] was inactive. The compound was classed as inactive in [7] and in experiment [8]. In addition, the AC50 in experiment [4] is 67.2 µM (active).

Consider `ClCc1ccccn1`, for which the AC50 in experiment [1] was 67.5 µM (active); in experiment [4], 76 µM (active). The compound was classed as inactive in experiment [2], in experiment [3], in experiment [5], in [9], in experiment [6] and in [8].

Regarding `CC(C)c1cccc(C(C)C)c1O`, the result in experiment [1], in experiment [2], in [3], in [4], in [5] and in [6] was inactive. Moreover, the result in [7] and in experiment [8] was inactive.

With `CC(C#N)CCC#N` (stereo unspecified), the compound was called inactive in experiment [1], in experiment [2], in experiment [3], in experiment [4], in [6] and in experiment [7]. Moreover, in experiment [8], the call was inactive.

Regarding `Cc1ccccc1N`, the call in [1], in experiment [2], in experiment [3], in experiment [4], in [5] and in experiment [6] was inactive. In addition, the compound was classed as inactive in experiment [8].

Consider `N#Cc1ccccn1`, for which the call in experiment [1], in experiment [2], in experiment [3], in [4], in [5] and in experiment [9] was inactive. The call in experiment [6], in experiment [7] and in [8] was inactive.

`ClC1=C(Cl)[C@]2(Cl)[C@@H]3[C@@H](Cl)[C@@H](Cl)C[C@@H]3[C@@]1(Cl)C2(Cl)Cl`: the result in experiment [10], in experiment [2], in experiment [3], in [5], in experiment [9] and in [6] was inactive. The call in experiment [7] and in experiment [8] was inactive.

`NC(=S)Nc1ccccc1`: the outcome in experiment [2], in experiment [3], in experiment [4], in experiment [5], in [9] and in experiment [6] was inactive. The outcome in experiment [7] and in [8] was inactive.

`CC(=[OH+])/C=C(/C)[O-].CC(=[OH+])/C=C(/C)[O-].CC(=[OH+])/C=C(/C)[O-].[Al]`: the outcome in experiment [10], in experiment [2], in experiment [3], in experiment [4], in experiment [5] and in experiment [9] was inactive. For the same compound, the compound was classed as inactive in [6] and in experiment [8].

`CNC(=O)O/N=C/C(C)(C)S(C)=O` (stereo unspecified): the outcome in [10], in [2], in [6], in [7] and in [8] was inactive. Moreover, the figures for the AC50 in experiment [3] and in [5] were 99.5 µM (active) and 73 µM (active), respectively.
